Experimental data: the supplement of paper PMC4466140

The binders below were run against AgAbp1 (assay: SPOT peptide array binding signal intensity (averaged, normalized) (arbitrary units (background-subtracted, floor 0; scale differs between SH3 domains)); higher = stronger binding of the SH3 domain to the peptide).
In short: (§1)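 Detection of bound protein relied on anti-GST antibody, an HRP anti-mouse secondary and luminol, with imaging and quantification in Genespotter. The bound protein was GST-fused SH3 domains from four yeast species, incubated at 10 μg/ml overnight at 4°C in TBS-based blocking buffer on cellulose membranes carrying synthetic 15-mer peptides with cysteines replaced by serines. Binding signal is normalized, background-subtracted spot intensity averaged over replicates, in arbitrary units that differ between domains.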
With DTIDNVKSKIQDKEG the “SPOT peptide array binding signal intensity” value was ≤ 0.

Each binder was assayed against AgBbc1 in the same assay as above.
In short: as §1
For DTIDNVKSKIQDKEG, the “SPOT peptide array binding signal intensity” value was ≤ 0.

What follows are binders tested against AgBem1-D1 in the same assay as above.
In short: as §1
In the case of DTIDNVKSKIQDKEG, the “SPOT peptide array binding signal intensity” value is reported as ≤ 0.

Each binder was assayed against AgBzz1-D1 in the same assay as above.
In short: as §1
For DTIDNVKSKIQDKEG, the “SPOT peptide array binding signal intensity” value was ≤ 0.

The binders below were run against AgBzz1-D2 in the same assay as above.
In short: as §1
In the case of DTIDNVKSKIQDKEG, the “SPOT peptide array binding signal intensity” value is reported as ≤ 0.

The binders below were run against AgCyk3 in the same assay as above.
In short: as §1
For DTIDNVKSKIQDKEG, the “SPOT peptide array binding signal intensity” value was ≤ 0.

The binders below were run against AgFus1 in the same assay as above.
In short: as §1
In the case of DTIDNVKSKIQDKEG, the “SPOT peptide array binding signal intensity” value is reported as ≤ 0.

Each binder was assayed against AgHof1 in the same assay as above.
In short: as §1
For DTIDNVKSKIQDKEG, the “SPOT peptide array binding signal intensity” value was ≤ 0.

Each binder was assayed against AgHse1 in the same assay as above.
In short: as §1
With DTIDNVKSKIQDKEG the “SPOT peptide array binding signal intensity” value was 4.

Each binder was assayed against AgLsb1 in the same assay as above.
In short: as §1
For DTIDNVKSKIQDKEG, the “SPOT peptide array binding signal intensity” value was ≤ 0.

The binders below were run against AgLsb4 in the same assay as above.
In short: as §1
For DTIDNVKSKIQDKEG, the “SPOT peptide array binding signal intensity” value was ≤ 0.

The binders below were run against AgMyo5 in the same assay as above.
In short: as §1
In the case of DTIDNVKSKIQDKEG, the “SPOT peptide array binding signal intensity” value is reported as ≤ 0.

The binders below were run against AgNbp2 in the same assay as above.
In short: as §1
DTIDNVKSKIQDKEG was tested, and the “SPOT peptide array binding signal intensity” value was ≤ 0.

These binders were tested against AgRvs167 in the same assay as above.
In short: as §1
DTIDNVKSKIQDKEG was tested, and the “SPOT peptide array binding signal intensity” value was 0.5.

The binders below were run against AgSho1 in the same assay as above.
In short: as §1
For DTIDNVKSKIQDKEG, the “SPOT peptide array binding signal intensity” value was ≤ 0.

These binders were tested against AgSla1-D1-D2 in the same assay as above.
In short: as §1
With DTIDNVKSKIQDKEG the “SPOT peptide array binding signal intensity” value was ≤ 0.

These binders were tested against AgSla1-D3 in the same assay as above.
In short: as §1
DTIDNVKSKIQDKEG was tested, and the “SPOT peptide array binding signal intensity” value was ≤ 0.

These binders were tested against CaAbp1-D1 in the same assay as above.
In short: as §1
In the case of DTIDNVKSKIQDKEG, the “SPOT peptide array binding signal intensity” value is reported as ≤ 0.

Each binder was assayed against CaAbp1-D2 in the same assay as above.
In short: as §1
DTIDNVKSKIQDKEG was tested, and the “SPOT peptide array binding signal intensity” value was ≤ 0.

Each binder was assayed against CaBbc1 in the same assay as above.
In short: as §1
With DTIDNVKSKIQDKEG the “SPOT peptide array binding signal intensity” value was ≤ 0.

Each binder was assayed against CaBem1-D1 in the same assay as above.
In short: as §1
For DTIDNVKSKIQDKEG, the “SPOT peptide array binding signal intensity” value was ≤ 0.

The binders below were run against CaBzz1-D1 in the same assay as above.
In short: as §1
In the case of DTIDNVKSKIQDKEG, the “SPOT peptide array binding signal intensity” value is reported as 21.

What follows are binders tested against CaBzz1-D2 in the same assay as above.
In short: as §1
With DTIDNVKSKIQDKEG the “SPOT peptide array binding signal intensity” value was ≤ 0.

These binders were tested against CaCyk3 in the same assay as above.
In short: as §1
In the case of DTIDNVKSKIQDKEG, the “SPOT peptide array binding signal intensity” value is reported as ≤ 0.

The binders below were run against CaFus1 in the same assay as above.
In short: as §1
In the case of DTIDNVKSKIQDKEG, the “SPOT peptide array binding signal intensity” value is reported as ≤ 0.

These binders were tested against CaHof1 in the same assay as above.
In short: as §1
For DTIDNVKSKIQDKEG, the “SPOT peptide array binding signal intensity” value was ≤ 0.

Each binder was assayed against CaHse1 in the same assay as above.
In short: as §1
In the case of DTIDNVKSKIQDKEG, the “SPOT peptide array binding signal intensity” value is reported as ≤ 0.

What follows are binders tested against CaLsb1 in the same assay as above.
In short: as §1
DTIDNVKSKIQDKEG was tested, and the “SPOT peptide array binding signal intensity” value was ≤ 0.

Each binder was assayed against CaLsb4 in the same assay as above.
In short: as §1
With DTIDNVKSKIQDKEG the “SPOT peptide array binding signal intensity” value was ≤ 0.

Each binder was assayed against CaMyo5 in the same assay as above.
In short: as §1
For DTIDNVKSKIQDKEG, the “SPOT peptide array binding signal intensity” value was ≤ 0.

What follows are binders tested against CaNbp2 in the same assay as above.
In short: as §1
With DTIDNVKSKIQDKEG the “SPOT peptide array binding signal intensity” value was ≤ 0.

Each binder was assayed against CaRvs167 in the same assay as above.
In short: as §1
In the case of DTIDNVKSKIQDKEG, the “SPOT peptide array binding signal intensity” value is reported as 2.

Each binder was assayed against CaRvs167-3 in the same assay as above.
In short: as §1
With DTIDNVKSKIQDKEG the “SPOT peptide array binding signal intensity” value was 2.5.

What follows are binders tested against CaSho1 in the same assay as above.
In short: as §1
With DTIDNVKSKIQDKEG the “SPOT peptide array binding signal intensity” value was ≤ 0.

What follows are binders tested against CaSla1-D1-D2 in the same assay as above.
In short: as §1
With DTIDNVKSKIQDKEG the “SPOT peptide array binding signal intensity” value was ≤ 0.

These binders were tested against CaSla1-D3 in the same assay as above.
In short: as §1
In the case of DTIDNVKSKIQDKEG, the “SPOT peptide array binding signal intensity” value is reported as ≤ 0.

The binders below were run against ScAbp1 in the same assay as above.
In short: as §1
For DTIDNVKSKIQDKEG, the “SPOT peptide array binding signal intensity” value was ≤ 0.

Each binder was assayed against ScBbc1 in the same assay as above.
In short: as §1
For DTIDNVKSKIQDKEG, the “SPOT peptide array binding signal intensity” value was ≤ 0.

These binders were tested against ScBem1-D1 in the same assay as above.
In short: as §1
DTIDNVKSKIQDKEG was tested, and the “SPOT peptide array binding signal intensity” value was ≤ 0.

These binders were tested against ScBzz1-D1 in the same assay as above.
In short: as §1
With DTIDNVKSKIQDKEG the “SPOT peptide array binding signal intensity” value was 12.

Each binder was assayed against ScBzz1-D2 in the same assay as above.
In short: as §1
DTIDNVKSKIQDKEG was tested, and the “SPOT peptide array binding signal intensity” value was ≤ 0.

What follows are binders tested against ScCyk3 in the same assay as above.
In short: as §1
DTIDNVKSKIQDKEG was tested, and the “SPOT peptide array binding signal intensity” value was ≤ 0.

The binders below were run against ScFus1 in the same assay as above.
In short: as §1
DTIDNVKSKIQDKEG was tested, and the “SPOT peptide array binding signal intensity” value was ≤ 0.

Each binder was assayed against ScHof1 in the same assay as above.
In short: as §1
DTIDNVKSKIQDKEG was tested, and the “SPOT peptide array binding signal intensity” value was ≤ 0.

These binders were tested against ScHse1 in the same assay as above.
In short: as §1
In the case of DTIDNVKSKIQDKEG, the “SPOT peptide array binding signal intensity” value is reported as ≤ 0.

These binders were tested against ScLsb1 in the same assay as above.
In short: as §1
For DTIDNVKSKIQDKEG, the “SPOT peptide array binding signal intensity” value was ≤ 0.

The binders below were run against ScLsb2 in the same assay as above.
In short: as §1
In the case of DTIDNVKSKIQDKEG, the “SPOT peptide array binding signal intensity” value is reported as ≤ 0.

Each binder was assayed against ScLsb3 in the same assay as above.
In short: as §1
With DTIDNVKSKIQDKEG the “SPOT peptide array binding signal intensity” value was ≤ 0.

These binders were tested against ScLsb4 in the same assay as above.
In short: as §1
With DTIDNVKSKIQDKEG the “SPOT peptide array binding signal intensity” value was ≤ 0.

These binders were tested against ScMyo3 in the same assay as above.
In short: as §1
DTIDNVKSKIQDKEG was tested, and the “SPOT peptide array binding signal intensity” value was ≤ 0.

These binders were tested against ScMyo5 in the same assay as above.
In short: as §1
For DTIDNVKSKIQDKEG, the “SPOT peptide array binding signal intensity” value was 1.

What follows are binders tested against ScNbp2 in the same assay as above.
In short: as §1
DTIDNVKSKIQDKEG was tested, and the “SPOT peptide array binding signal intensity” value was ≤ 0.

Each binder was assayed against ScPex13 in the same assay as above.
In short: as §1
For DTIDNVKSKIQDKEG, the “SPOT peptide array binding signal intensity” value was ≤ 0.

Each binder was assayed against ScRvs167 in the same assay as above.
In short: as §1
In the case of DTIDNVKSKIQDKEG, the “SPOT peptide array binding signal intensity” value is reported as ≤ 0.

The binders below were run against ScSho1 in the same assay as above.
In short: as §1
In the case of DTIDNVKSKIQDKEG, the “SPOT peptide array binding signal intensity” value is reported as ≤ 0.

Each binder was assayed against ScSla1-D1-D2 in the same assay as above.
In short: as §1
With DTIDNVKSKIQDKEG the “SPOT peptide array binding signal intensity” value was ≤ 0.

Each binder was assayed against ScSla1-D3 in the same assay as above.
In short: as §1
DTIDNVKSKIQDKEG was tested, and the “SPOT peptide array binding signal intensity” value was ≤ 0.

These binders were tested against SpAbp1-D1 in the same assay as above.
In short: as §1
With DTIDNVKSKIQDKEG the “SPOT peptide array binding signal intensity” value was ≤ 0.

The binders below were run against SpBbc1 in the same assay as above.
In short: as §1
In the case of DTIDNVKSKIQDKEG, the “SPOT peptide array binding signal intensity” value is reported as ≤ 0.

What follows are binders tested against SpBzz1-D1 in the same assay as above.
In short: as §1
DTIDNVKSKIQDKEG was tested, and the “SPOT peptide array binding signal intensity” value was ≤ 0.

These binders were tested against SpBzz1-D2 in the same assay as above.
In short: as §1
For DTIDNVKSKIQDKEG, the “SPOT peptide array binding signal intensity” value was ≤ 0.

What follows are binders tested against SpCyk3 in the same assay as above.
In short: as §1
With DTIDNVKSKIQDKEG the “SPOT peptide array binding signal intensity” value was ≤ 0.

What follows are binders tested against SpHof1 in the same assay as above.
In short: as §1
DTIDNVKSKIQDKEG was tested, and the “SPOT peptide array binding signal intensity” value was ≤ 0.

Each binder was assayed against SpHof1-2 in the same assay as above.
In short: as §1
DTIDNVKSKIQDKEG was tested, and the “SPOT peptide array binding signal intensity” value was ≤ 0.

These binders were tested against SpHof1-3 in the same assay as above.
In short: as §1
DTIDNVKSKIQDKEG was tested, and the “SPOT peptide array binding signal intensity” value was 7.75.

What follows are binders tested against SpHse1 in the same assay as above.
In short: as §1
With DTIDNVKSKIQDKEG the “SPOT peptide array binding signal intensity” value was ≤ 0.

What follows are binders tested against SpLsb1 in the same assay as above.
In short: as §1
For DTIDNVKSKIQDKEG, the “SPOT peptide array binding signal intensity” value was ≤ 0.

These binders were tested against SpLsb4 in the same assay as above.
In short: as §1
With DTIDNVKSKIQDKEG the “SPOT peptide array binding signal intensity” value was ≤ 0.

These binders were tested against SpMyo1 in the same assay as above.
In short: as §1
With DTIDNVKSKIQDKEG the “SPOT peptide array binding signal intensity” value was ≤ 0.

These binders were tested against SpNbp2 in the same assay as above.
In short: as §1
With DTIDNVKSKIQDKEG the “SPOT peptide array binding signal intensity” value was ≤ 0.

Each binder was assayed against SpPex13 in the same assay as above.
In short: as §1
In the case of DTIDNVKSKIQDKEG, the “SPOT peptide array binding signal intensity” value is reported as ≤ 0.

These binders were tested against SpRvs167 in the same assay as above.
In short: as §1
For DTIDNVKSKIQDKEG, the “SPOT peptide array binding signal intensity” value was ≤ 0.

These binders were tested against SpSla1-D1-D2 in the same assay as above.
In short: as §1
With DTIDNVKSKIQDKEG the “SPOT peptide array binding signal intensity” value was ≤ 0.

What follows are binders tested against SpSla1-D3 in the same assay as above.
In short: as §1
With DTIDNVKSKIQDKEG the “SPOT peptide array binding signal intensity” value was ≤ 0.
